Consider 108 sequences from PubChem BioAssay AID1508600 (Functional Genomics Laboratory (NCATS/FGL), 2020).

Among all 53,000 sequences or so, about 3,700 (7%) were called active. The entries come from a sample that favours actives as a whole. A number with no mark means an inactive call.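 How the source made its calls: active means gene knockdowns whose robust z-score for IL-1 alpha signal is at least 2 or at most -2, so actives lie on both sides; inactive means the rest.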

The nature of this assay: Components of the Cytosolic LPS Sensing Pathway: Gene Identification via Genome-wide siRNA Screen.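 Further: robust z of the log signal after scaling to non-targeting control siRNA wells of the plate.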 The conditions noted are these: RAW264.7 macrophages, IL-1a HTRF, actives lie on both sides, screened at 100 nM (by protocol), cells primed 5 h with Pam3CSK4 first. The essentials: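 Mouse macrophage line RAW264.7 is transfected with siRNA (100 nM final), grown 48h, primed with TLR ligand Pam3CSK4 5 h and given intracellular LipidA 24 h. IL-1a in supernatant is read by HTRF and viability by luminescence.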
(In TR-FRET formats the signal depends on donor and acceptor labels being close together.)
Turning to GGGAAGCCUUACUUAUUGGTT against Vmn1r53, the z-score is 1.25. Take GCGGCUCCAUCAGAAAAUGTT against Htatip2: the z-score is 0.526. The figure for CCUGGAAUCUGUCCCUCAUTT against Olfr262 is -0.161. Consider GCGUAUUUUAUGGAUGAAATT against Nfkbiz, for which the z-score is -2.42 (active). Take CGGUAAACAUCAGUAAUGATT against Drd5: the z-score is 0.0608. The same measure for GCCAGUAUGCUGUAUGGCUTT against Bcas3: -0.712. The same measure for GGAGGAAGCUCAUCUAUGATT against Rpl7: 0.964.

For the sequence GCUAAGCGAAGAGUUUAACTT against Dlgap3, the z-score was 0.691. The same measure for GGGAACCGCUUAUAUGUCCTT against Tbx21: -0.195; for GCUCUACAUCGAAUUGCUGTT against Lig4: 4.14 (active). The same measure for GGCGCAAUGCUCAUGUGAATT against Gzmc: -0.54. The same measure for CCAAAUUCAUUCUAGCUCGTT against Klf6: -0.597; for GGUGUUACAUAUGAGGAAUTT against Ociad1: 1.61. For the sequence GCCCUCCUUAUAGCUUAAUTT against Asic3, the z-score is -2.2 (active). Turning to GGUGGUAUUGUUGGCUUUATT against Olfr1297, the z-score is 0.293.

With GGCAUAAACCUUCUUGCUCTT against Ccl22, the z-score was -0.221. The figure for GGCUAUGACAAUGCCUACATT against Maged2 is 0.00495; for CCUACGUGAUAUCCUUUUATT against Vrk1 it is 0.0128; for GGCACACUUAAGUAAAAGUTT against Kras it is -0.542. The same measure for GCGGGUUAACUUGUUUGGUTT against Zcwpw1: 0.525; for GGGUGAUAAAAUUCAGAUUTT against Gpr88: 2.07 (active); for GGUUUGAAAUAUUGUGGAUTT against Spdye4b: -1.23. The same measure for “GGUUAAAUGUCGUUUAUACTT against Rasa3”: 0.308; for GGUAAUGUUCUCCUUUGAATT against Dok1: 4.89 (active); for GGAAAUGAUACAUUUGUGATT against Mre11a: -0.256. As to GGAAGAUGAGAAAAUUCCATT against Ccni, the z-score was -0.44. Regarding GGCCCUGUUAGUGCUAUACTT against Amh, the z-score is -1.15. For the sequence CCUAACCAUCGACUUCUUCTT against Wfs1, the z-score was -0.189. The same measure for GGUCCAGUGAAAUAAUAUCTT against Orc3: 0.774. In the case of GGAAAAAGAUGUCCUAUCUTT against Rufy2, the z-score was -1.08. The figure for GCUCUGUUAAGGAAGAACATT against Safb2 is 2.02 (active); for GGACACUUACGUCAUCGAGTT against Rtca it is -0.814; for UCCUAGAGUCAUCAUCAUATT against A530064D06Rik it is -0.44. Consider GGAUUUUGAUCUAAUGAGATT against Zfp354c, for which the z-score was 0.366. Take “GGCUACCAAGGCAGUUUCCTT against Glis1”: the z-score is -1.35. For GGAAUCUAGCUGAGAAAAUTT against Lepr, the z-score is -0.62.

GCCUCCAUUAUUUGUUCUGTT against Olfr1058: the z-score is -0.177. The figure for GGUUUUAAUUGUUCAGACGTT against Lrrtm3 is 0.35.

For GCUGAACUGUCUCAGCUCATT against Tmem81, the z-score was 2.06 (active). For the sequence UAAUGGCUGCUGUCUCCUGTT against Olfr441, the z-score is 0.405. As for GGGUUUCCAGUACCUCAAUTT against Serpina6, the z-score was -1.28. The same measure for CCUUCUGUAUAGGUUCUGGTT against Slc41a3: 0.716; for GCCGCAUUGAGUACAUGGUTT against Ap1m1: 1.9; for GCGGCAGUAAAUUGUGAGGTT against Grin3b: 1.4.

Regarding CUAUCAAGGGCAGUCAACUTT against Olfr1208, the z-score was -2.38 (active). As for GGUCCAGCAUUUGAAAUUATT against Moap1, the z-score was 0.291. The same measure for “GGGAAUUUCAGGCUAUAUUTT against Taf2”: 1.13; for UGCCCAAGACUCAGAAGUCTT against Igf1: 0.0658.

As for CCUAGUGUGUUAAUUGUAATT against Ric1, the z-score was -1.28. The same measure for GCCUGAGGAUCUAUAGAUATT against Prss29: -1.36. Take GGUCGACAUUUUGAAGGAGTT against Fthl17e: the z-score was -2.63 (active). The figure for GCCAACCAAAACCUAAGCATT against Gjc1 is -1.44; for CCAGAAAACCAAACAACAGTT against Olfr1357 it is 0.287.

As for CGAGAUUAUCAGUCAAUUGTT against Tex24, the z-score was 2.02 (active). As to GGAAGCAGUUCAUGUUAAGTT against Dtx4, the z-score was 1.12. As for GGUCAUCAGCUCUAUGAGCTT against Fry, the z-score was 0.0787. Turning to GGACUCACAGUUAAAAGUATT against Gtse1, the z-score is 1.2.

With GGUGAGCACUAAAUGCAGATT against Cldn16, the z-score was 0.892.

In the case of GGAUAACCAACAAGGUUUUTT against Mgst1, the z-score is 0.701. Turning to GGAUGAGGACACCAUUGAUTT against Sumo3, the z-score is 0.723. The figure for GGCCUUAGUAUUCUGCCUCTT against Nuak1 is 0.395. The same measure for GCACUACAGACACUUUUAGTT against Gm5533: -2.12 (active); for GGCAUACCGGAAACUUGCCTT against Dnajb13: -0.266; for CGUAUUCCAUGGUUUCCUATT against Whrn: 0.111.

Turning to GCAGAAGUAUUACUGGAUGTT against Olfr572, the z-score was 0.841. The figure for GCUCAACUUGGAAUUGGAGTT against Arhgap29 is 2.28 (active); for GCGGAACUGACUUUCCUGATT against Rhot2 it is 0.443; for CCACUUUCACAUGAAGUUATT against Eif2s3x it is -0.7. The same measure for CGCGGAGUUUCGAAGUGUCTT against Drd4: 3.64 (active); for GGAGUAGAUGACAACACUATT against Defb19: -0.401; for GCAUGCUGAGGGACACAGUTT against 1810055G02Rik: -1.6.

Regarding GCUGAUAACCUGAUCAACGTT against Nars, the z-score is 0.0406. As to GGAAAGAGGAAUCAAGAAATT against Slc23a2, the z-score is -1. As for GGACCAUGAGGGAAUACAGTT against Bdkrb2, the z-score was 4.91 (active).

In the case of CGUGAUUUCAGUGAGGGUGTT against Tarsl2, the z-score was 0.996. The figure for GGCCUAAUCGAAAUGUGGCTT against Trim12a is 0.515. Turning to GCACACCUAUGUCCACUCUTT against Aars, the z-score was -0.923. Consider GGCCAGCAAUAAAACUGUCTT against Max, for which the z-score is -0.326. The same measure for GCUACUAUGUGCCCUGAUATT against Ms4a7: -0.458; for GGUUACCCAACUUGAAGGATT against Parp16: 1.37.

As for GGAUGUGAUCAUAGCAUGGTT against Slc35e1, the z-score is -2.07 (active). For GGACAAUUGGGCCAAACUGTT against Mpv17, the z-score is 0.103. Take CCCUUGGUUAUGGAGAAAGTT against Mcoln2: the z-score was -0.0392. On to CAGGGCAAGGUGAUAUCUGTT against Olfr1411, for which the z-score is -0.428. The same measure for GGGACAUGAGCCAUUCAUCTT against Lcor: 0.749. For GGAGUUUCACCAGAAGGCUTT against Ttc24, the z-score was 1.63. The same measure for GGCACCUUGGAGUUACAUATT against Pcdha10: -0.24; for GCUACACCCGCAUGACAAATT against Trit1: 2.43 (active); for GGAUGGAACAUAUGAUUAGTT against Vmn1r234: 0.653.

As for GCCAGCGACCUUUAGUACATT against Cmtm1, the z-score was 2.08 (active).

GGAGACAUAUGAAGAGAUATT against Lsm3: the z-score was -0.702. In the case of GGUUAUCAGAGGUUUAGUUTT against Oser1, the z-score is 0.23.

Turning to GGACAACUAUGAAUUAGUGTT against Pfkp, the z-score is -0.801. “CGCAUCUGUUUCUUUUCCCTT against 1700029P11Rik”: the z-score is -2.22 (active).

For GCUACCUAUGCCAAUAUCATT against Efemp1, the z-score was -0.787. The same measure for GUAGAGUGAUGAGAGGCCUTT against Vmn1r-ps8: -0.475; for GGAGUUCGUACCCUUAUCCTT against Rtel1: -2.2 (active); for GCUUCACAGAAGCUUUGUGTT against Ccl4: -0.156. The figure for GCUUUUAGGCCUCCAAAAGTT against Lmnb2 is 1.15. The same measure for CCAUUAACGUAAAUUCUGUTT against Ankrd13c: -0.971. Regarding GCUCUGUUUUUAACCAUCCTT against Ccnt2, the z-score is 0.227. The same measure for GCAAAGUUGGUGACGUGAUTT against Pole2: -2.15 (active); for GGCAGAUGUACUGAUUAAATT against Tmprss11g: 1.05. As to CCAGAUGGAAAGCGAAAAATT against Thra, the z-score was -0.27.

As for CCGAAAAUGGUAAAUAACUTT against Rnf17, the z-score is 0.111.

On to GGAUAUCACCCACAAUAAATT against Vps28, for which the z-score was -0.653. With GCGACUCCUAUAAUUUCUATT against Rpa3, the z-score is -2.17 (active).

For GGAGAGCAAGGAGAACCAATT against Itga7, the z-score is 1.35.
